# Only a selection was taken, and hits are over-represented in it overall.
# CHX counter: counter-screen for Shiga toxin inhibitors: cycloheximide protein synthesis inhibition | max response, % | cell reporter, cycloheximide protein synthesis inhibition counterscreen | 300,000 compounds, 12% hits; in the data active means max response mostly above about 13%, no sharp cut-off; inactive means mostly below about 14%; further: read at 38.3 µM for the half of the compounds with a filed dose
# TbPYK inhibitor: blocks Trypanosoma brucei pyruvate kinase; Potency, µM (top dose mostly 76.8 µM), usual class: inhibitors; 410,000 compounds, 0.12% hits; TbPYK enzyme, Kinase-Glo Plus ATP luminescence, 45 min; Q57TT1; further: nearly all actives have a fitted effect of over 50% in size
#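 Assay buffer: 50 mM TEA pH 7.2, 100 mM KCl, 10 mM MgCl2, 0.05% BSA, 0.01% Tween-20. Pyruvate kinase from T. brucei plus substrate met compound, then ADP (130 uM final). Luminescence was read post 45 min RT.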
# RE007 growth inh: less growth of the S. pombe RE007 Vpr strain; 360,000 compounds, 0.21% hits; S. pombe RE007 Vpr strain, BacTiter-Glo ATP luminescence, 24 h; Potency, µM (titrated, usually from 92.2 µM), usual class: inhibitors; AID 651644; active means well fitted falling curve with a large enough effect; inconclusive means small, poorly fitted or top-dose-only effect; inactive means no such curve, though single readings can be large or run the other way; further: nearly all actives have a fitted effect of over 50% in size
#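 Fission yeast strain RE007, carrying one chromosomally integrated HIV-1 vpr copy, was seeded at OD 0.01 in PMG+AL medium with 23 nL pinned compound. After 24 h at 30 °C and 99% humidity, viability was read by BacTiter-Glo luminescence.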
# Shiga toxin inh: inhibitors of Shiga toxin in Vero cells | Vero cells, Shiga toxin protein synthesis inhibition reporter | inhibition, % at 38.7 µM | 290,000 compounds, 9.2% hits; in the data active means inhibition mostly above about 28%, no sharp cut-off; inactive means mostly below about 43%
# FBPA Giardia inh: inhibitors of Giardia lamblia fructose-1,6-bisphosphate aldolase. A8B2U2. purified Giardia FBPA. Potency, µM (highest dose often 59.6 µM), hits mostly inhibitors. 290,000 compounds, 0.71% hits; further: nearly all actives have a fitted effect of over 55% in size
#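 Giardia FBPA (40 nM reagent) was preincubated 10 min at RT with compound (up to 57.5 uM final), then substrate plus GAPDH/TPI/NAD/arsenate coupling system with diaphorase/resazurin was added; resorufin fluorescence (525/598 nm) was read after 20 min.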
# LmPK inhibitor: LmPK (Leishmania mexicana) enzyme inhibition; purified LmPK, Kinase-Glo ATP luminescence, 1 h; Potency, µM (titrated, usually from 57.5 µM), most hits filed as inhibitors; 290,000 compounds, 0.37% hits; AID 1721
# Target sequence (Q27686 whole entry, looked up): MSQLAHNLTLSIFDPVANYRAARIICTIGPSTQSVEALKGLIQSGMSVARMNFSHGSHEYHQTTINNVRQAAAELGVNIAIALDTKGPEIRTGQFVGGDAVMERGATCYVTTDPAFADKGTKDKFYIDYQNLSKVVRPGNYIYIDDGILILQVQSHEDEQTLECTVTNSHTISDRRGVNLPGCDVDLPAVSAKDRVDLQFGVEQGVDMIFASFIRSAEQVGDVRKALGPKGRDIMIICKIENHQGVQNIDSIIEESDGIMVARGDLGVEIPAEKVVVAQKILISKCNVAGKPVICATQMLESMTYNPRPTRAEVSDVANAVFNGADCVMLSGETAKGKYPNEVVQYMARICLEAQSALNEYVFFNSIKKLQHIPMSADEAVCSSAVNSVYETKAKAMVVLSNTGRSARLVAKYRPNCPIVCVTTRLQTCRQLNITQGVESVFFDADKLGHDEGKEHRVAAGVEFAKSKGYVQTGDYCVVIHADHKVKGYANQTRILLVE
#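 0.1 nM LmPK, 0.5 mM PEP, 0.1 mM ADP; 50 mM imidazole pH 7.2, 7 mM MgCl2, 50 mM KCl; 1 h RT. Kinase-Glo luminescence readout, normalized to no-enzyme (full inhibition) and uninhibited wells.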
# A number is an active result; – = inactive; ? = inconclusive; · = not tested or not shown; + = active, no number; [ ] = remark or other dose. Unless noted, the call rests on the fitted dose curve; in most records, active means well fitted curve in the direction sought with a large enough effect; inconclusive means small, poorly fitted or top-dose-only effect, or another doubt; inactive means no such curve, though single readings can be large; an effect the other way counts as inactive or inconclusive.
SMILES,CHX counter,TbPYK inhibitor,RE007 growth inh,Shiga toxin inh,FBPA Giardia inh,LmPK inhibitor
CN1CCN(C(=O)c2ccc3nc(-c4ccccc4)c(-c4ccccc4)nc3c2)CC1,–,–,–,–,–,–
CN(C)c1nc(N)ncc1-c1ccc(Oc2ccccc2)cc1,–,–,–,–,–,–
COc1ccc(CNc2ccc(C)c(C)c2)cc1,41,–,–,57,–,–
O=C(CCc1nc2ccccc2c(=O)[nH]1)OCc1ccc(Cl)cc1Cl,–,–,–,–,–,–
COc1cc(SC)ccc1C(=O)OCC(=O)NCCNC(=O)COC(=O)c1ccc(SC)cc1OC,–,–,–,–,·,–
O=C(CSc1nc2ccccc2o1)Nc1nccs1,28,–,–,–,–,–
CCC(CCC(=O)Nc1cccc([N+](=O)[O-])c1)C(=O)O (stereo not drawn),–,–,–,–,–,–
O=C(COc1ccccc1Br)NC(=O)NC1CCCC1,·,–,–,·,·,·
Cc1c(CC(=O)O)c(=O)oc2cc(OCc3ccc(Br)cc3)ccc12,16,–,–,–,–,–
CC(C)(C)C(=O)N1CCN(c2ccc(NC(=O)c3ccc([N+](=O)[O-])o3)cc2)CC1,51.9,–,–,39.3,–,–
O=C(NCc1ccccc1)c1ccc(CSc2nc3cccnc3n2Cc2cccc(F)c2)cc1,·,–,·,·,·,·
COc1ccc(SCCN2CC[C@@H](C)CCC2=O)cc1,·,–,–,·,·,·
Cc1ccc(C(=O)Nc2nnc(C)s2)cc1,27,–,–,64,–,–
Cc1ccc(-c2onc(C)c2C)cc1S(=O)(=O)NCc1cccs1,·,–,·,·,·,·
O=C(Nc1cccnc1)C1COc2ccccc2O1 (stereo not drawn),–,–,–,–,·,–
CCCC(=O)N(C)c1nnc(-c2ccc(OC)cc2)s1,13,–,·,–,–,–
CCOC(=O)C1(CCCc2ccccc2)CCN(C(=O)c2ocnc2C)CC1,–,–,–,–,–,–
Cc1cccc(NC(=O)COc2ccc3c(c2)CCC3)n1,·,–,?,·,·,·
CC(C)OCCCN1CN(S(=O)(=O)c2ccc(Cl)cc2)c2nc3ccccc3nc21,18,–,–,–,–,–
COc1cccc(NC(=S)Nc2ccc(Br)cc2Cl)c1,20,–,–,–,–,–
Cc1nc2cc(NC(=O)NCc3ccco3)ccc2n1C,41,–,–,85,–,–
COc1cccc(/C=C/C(=O)NCC2CCCCC2)c1,·,–,–,·,·,·
Nc1nc(Nc2ccccc2)sc1C(=O)c1ccccc1,36,–,–,90,–,–
CCNC(COC(=O)c1ccc([N+](=O)[O-])cc1)C1CCCCC1 (stereo not drawn),·,–,–,·,·,·
CCS(=O)(=O)c1ccc(N=Nc2ccc(O)c3ncccc23)c(OC)c1,–,–,?,–,–,–
SMILES,CHX counter,TbPYK inhibitor,RE007 growth inh,Shiga toxin inh,FBPA Giardia inh,LmPK inhibitor
COc1cc(/C=C2\CCC(C3CCCC3)C2=O)ccc1OC(C)C (stereo not drawn),–,–,–,–,–,–
c1ccc(-c2nnc3oc(-c4cccs4)nn23)cc1,·,–,–,·,·,·
CNC(=S)SCCOc1ccccc1,21,–,–,101,–,–
O=C(N/N=C/c1ccc(OCC(=O)N2CCCC2)cc1)C(=O)NC1CC1,–,–,–,–,·,–
Cc1ccc(NC(=O)CN2C(=O)c3ccccc3S2(=O)=O)cc1C,11,–,–,–,–,–
O=S(=O)(c1ccc(Br)s1)N1CCN(c2ccnc3cc(Cl)ccc23)CC1,15,–,–,–,–,–
Cc1ccc2c(c1)c1c(c(=O)n(-c3ccccc3)c(=O)n1CC(=O)N1CCCC1)n2C,·,–,·,·,·,·
Clc1ccc(CSc2ccc(-c3ccccn3)nn2)cc1,–,–,–,–,–,–
CCOc1ccc(NC(=O)C2CCCN(c3ccc(Sc4ccc(C)cc4)nn3)C2)cc1 (stereo not drawn),·,–,·,·,·,·
COc1ccc2c(C)c(Cl)c(=O)oc2c1,–,–,–,–,–,–
COc1ccc(NC(=O)COc2ccc(/C=N/NC(=O)c3cccnc3)cc2OC)cc1,–,–,–,32,–,–
c1ccc2sc(NC3=NCN(Cc4ccc5c(c4)OCO5)CN3)nc2c1,–,–,–,–,–,–
CCOCC(O)CNC(=O)c1ccc2nc(Cc3ccc(OC)c(OC)c3)oc2c1 (stereo not drawn),–,–,–,–,–,–
CN(C)Cc1ccccc1-c1cc(NCc2ccccc2)ncn1,·,·,·,·,–,·
Cc1ccc(CNC(=O)C2CCC(=O)N(CCc3ccccc3)C2)s1 (stereo not drawn),54,–,–,–,–,–
COc1ccc(N(CC(=O)NC2CCCCC2C)S(=O)(=O)c2c(C)nn(C)c2C)cc1 (stereo not drawn),–,–,–,–,–,–
Nc1ccccc1SCc1cn2cccnc2n1,24,–,–,80,–,–
CCCc1cc(=O)n2[nH]c(-c3ccccc3)cc2n1,–,–,–,69.7,–,–
